Here are results for 37 compounds from PubChem BioAssay (NCI).

“And” between values parts separate entries of the source, which are not always exact repeats. Equal values may be shown once. Compounds without any hit were thinned out: in the full panel of roughly 79,000, 15% have a hit. A number with no mark means an inactive call. The source made the active and inactive calls. Cut-off read from the data, not from the text of the source: active = growth inhibition above about 70%; inactive = the rest.

A short description of assay [1]: NCI Yeast Anticancer Drug Screen. Data for the rad50 strain (AID 155).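 Note: 0% = growth of vehicle-only cultures of the same strain.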 The note with it: S. cerevisiae rad50 strain growth inhibition; at 50.0 µM; active compounds read high. In short, it runs like this: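 DNA repair mutant yeast, compound exposure, growth read-out; inhibition is taken relative to vehicle.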
Assay [2] is described as follows: NCI Yeast Anticancer Drug Screen. Data for the mec2-1 strain (AID 157). The note with it: S. cerevisiae mec2-1 strain, at 50.0 µM, active compounds read high. In short, it runs like this:
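Readout is yeast growth inhibition, normalised to vehicle-treated controls, in the mec2-1 strain exposed to compound.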

Assay [3] can be described thus: NCI Yeast Anticancer Drug Screen. Data for the sgs1 mgt1 strain (AID 161).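 Note: 0% = growth of cultures given vehicle only.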 The note with it: S. cerevisiae sgs1 mgt1 strain, at 50.0 µM, active compounds read high. In short, it runs like this:
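Percent growth inhibition was derived by comparing compound-exposed mutant yeast with vehicle-exposed cultures. The strain carries alterations in DNA damage repair.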

A short description of assay [4]: NCI Yeast Anticancer Drug Screen. Data for the cln2 rad14 strain (AID 165).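 Note: 0% = growth equal to vehicle treated cultures.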 The note with it: S. cerevisiae cln2 rad14 strain, at 50.0 µM, active compounds read high. The procedure, abridged: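 Relative to vehicle controls, growth inhibition of compound-treated cln2 rad14 yeast was recorded.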
Assay [5] in a line: NCI Yeast Anticancer Drug Screen. Data for the bub3 strain (AID 167). The note with it: S. cerevisiae bub3 mutant strain, at 50.0 µM, active compounds read high. In short, it runs like this: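 In this screen, a yeast mutant lacking normal mitotic checkpoint function is challenged with compound. Relative growth versus vehicle gives the inhibition value.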
Assay [6] in a line: NCI Yeast Anticancer Drug Screen. Data for the mlh1 rad18 strain (AID 175). The note with it: S. cerevisiae mlh1 rad18 strain growth inhibition; at 50.0 µM; active compounds read high. In short, it runs like this:
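Test agents were incubated with a yeast strain of defined genotype (DNA damage repair defect). Inhibition of growth was derived by comparison with vehicle-exposed cultures.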

On to `CN(C1CCCCC1)C1CCCCC1`, for which the growth inhibition in assay [1] is -7.75%; in assay [2], -2.05%; in assay [3], -6.65%; in assay [4], -9.85%; in assay [5], 6.6%; in assay [6] it was -8.3%.
On to `CC1(C)CN=C(Nc2ccc(F)cc2)S1`, for which the growth inhibition in assay [1] was 2.55%; in assay [2] it was 0.6%; in assay [3] it was -17.9%; in assay [4], 19.3%; in assay [5], -17.1%; in assay [6] it was -21.8%.
As to `Cc1[nH]c2cc([N+](=O)[O-])ccc2c1[N+](=O)[O-]`, the growth inhibition was 44.6% and 36.9% in assay [1]; 32.2% and 25.4% in assay [2]; 26% and 38.3% in assay [3]; 24.9% and 9.1% in assay [4]; -4.65% and -4.55% in assay [5]; 59% and 41.8% in assay [6].
Take `CCCCC1(CCS)C(=O)NC(=O)NC1=O`: the growth inhibition in assay [1] is -5.55%; in assay [2] it was -11.8%; in assay [3], -4.75%; in assay [4] it was -10.1%; in assay [5], -4.05%; in assay [6], -17.1%.
Consider `CC[CH2][Sn](=[O])[c]1ccccc1`, for which the growth inhibition in assay [1] is 61.6%; in assay [2], 72% (active); in assay [3] it was 57.1%; in assay [4], 42.3%; in assay [5], 50.6%; in assay [6], 78.2% (active).
Regarding `CC1(C)CN1C1=C(Br)C(=O)C(N2CC2(C)C)=C(Br)C1=O`, the growth inhibition in assay [1] was 18.8%; in assay [2] it was 0.9%; in assay [3], 7.75%; in assay [4], 9.9%; in assay [5], -0.65%; in assay [6] it was 30.1%.
Regarding `CCC1(CC(C)(C)Cl)C(=O)NC(=O)NC1=O`, the growth inhibition is -4.55% in assay [1]; -7.7% in assay [2]; -21.4% in assay [3]; -30.7% in assay [4]; 3.45% in assay [5]; -20% in assay [6].
With `COc1cc([C@@H]2c3cc4c(cc3C[C@H]3COC(=O)[C@@H]32)OCO4)cc(OC)c1OC`, the growth inhibition in assay [1] is 5.2%; in assay [2], -3.05%; in assay [3], 10.2%; in assay [4] it was 27.6%; in assay [5], 24.4%; in assay [6] it was 13.6%.
Consider `CC1(C)N=C(NN=C2CCCCC2)SP1(=O)NNc1ncccn1` (configuration not stated), for which the growth inhibition in assay [1] was 30.1%; in assay [2], 11.7%; in assay [3], 25.8%; in assay [4], 1.95%; in assay [5], 15.1%; in assay [6], 23.2%.
Turning to `CCCCNCCc1cccnc1`, the growth inhibition in assay [1] was 33.5%; in assay [2], 13.8%; in assay [3], 20.8%; in assay [4], 23.7%; in assay [5] it was 0.8%; in assay [6], 15.9%.
Take `Cc1ccc(C2=CCNCC2)cc1`: the growth inhibition in assay [1] was -9.45%; in assay [2] it was -24.3%; in assay [3] it was -4.3%; in assay [4] it was 6.75%; in assay [5] it was -12%; in assay [6] it was -2.65%.
Regarding `Cc1cc(-c2ccccc2)cc(C)[n+]1CC[n+]1c(C)cc(-c2ccccc2)cc1C`, the growth inhibition is -14.9% in assay [1]; -10.7% in assay [2]; -5.85% in assay [3]; -47.7% in assay [4]; 3.4% in assay [5]; -19.4% in assay [6].
For `N#CCc1ccc(Br)cc1`, the growth inhibition in assay [1] was 0.2%; in assay [2], 0.8%; in assay [3], 5.65%; in assay [4], -16.9%; in assay [5] it was -14.9%; in assay [6], 5.8%.
Consider `O=C1/C(=C\c2ccccc2)N2CCC1CC2`, for which the growth inhibition in assay [1] is 4.2%; in assay [2], -18.1%; in assay [3], -1.65%; in assay [4], -70.6%; in assay [5], -18.1%; in assay [6], -20.6%.
In the case of `Cc1ccc(O)c(CN2CCN(Cc3cc(C)ccc3O)CC2)c1`, the growth inhibition in assay [1] is 3.1%; in assay [2] it was 15.8%; in assay [3], 13.2%; in assay [4] it was -2.15%; in assay [5] it was 14.4%; in assay [6], 7.8%.
With `Fc1ccc(C2(N3CCC4(CC3)OCCO4)CCCCC2)cc1`, the growth inhibition in assay [1] is -8.05%; in assay [2], 9%; in assay [3], 14.1%; in assay [4], -15.5%; in assay [5], 0.1%; in assay [6], 5.6%.
For `CCCC1C(=O)NC(=O)NC1=O`, the growth inhibition in assay [1] is 6.3%; in assay [2], -6%; in assay [3], -0.75%; in assay [4], -10.9%; in assay [5] it was 3.75%; in assay [6], -1.05%.
For `CC(C)(C)C[C](C)(c1ccccc1)[Sn]([CH3])([CH3])[CH3]` (configuration not stated), the growth inhibition in assay [1] was -14.2%; in assay [2], 4.9%; in assay [3], 8.4%; in assay [4], 6.9%; in assay [5] it was 1.2%; in assay [6], 7%.
As to `O=C1CCC(=O)N1[N+](=O)[O-]`, the growth inhibition in assay [1] is -17.2%; in assay [2], -10.2%; in assay [3], -18.8%; in assay [4], 2.95%; in assay [5] it was -2.45%; in assay [6] it was -16%.
Regarding `CC(C)=C(OP1(=S)OCCN1C)C(C)(C)C(=O)N(C)C` (configuration not stated), the growth inhibition in assay [1] was -2.6%; in assay [2], -3.65%; in assay [3], -1.9%; in assay [4], 12.8%; in assay [5], 11.9%; in assay [6], 4.45%.
With `CN1CCC2=C(c3ccccc3)c3ccccc3C2C1` (configuration not stated), the growth inhibition is 10.3% in assay [1]; -0.55% in assay [2]; 13.4% in assay [3]; -9.85% in assay [4]; 3.8% in assay [5]; 3.55% in assay [6].
As for `[CH3][Sn]1([CH3])[c]2ccccc2Oc2cccc[c]21`, the growth inhibition in assay [1] is -11.9%; in assay [2], 1.65%; in assay [3] it was 4.7%; in assay [4], -1.2%; in assay [5], 33.5%; in assay [6], -17.6%.
As to `COc1ccc(CCN(C)C(C)C2C3CC4CC(C3)CC2C4)cc1OC` (configuration not stated), the growth inhibition in assay [1] was 35.5%; in assay [2], 11.3%; in assay [3] it was 19.2%; in assay [4], -16.4%; in assay [5] it was -1.1%; in assay [6], 17.9%.
Regarding `CC1(c2ccccc2)CCC(=O)NC1=O` (configuration not stated), the growth inhibition was 7.2% in assay [1]; 19.6% in assay [2]; 14.6% in assay [3]; 32.5% in assay [4]; 7.85% in assay [5]; 38.6% in assay [6].
With `C=CCC1(OC(C)=O)CCC2C3CCC4CC=CCC4(C)C3CCC21C` (configuration not stated), the growth inhibition in assay [1] was -9.9%; in assay [2], 4.5%; in assay [3] it was -8.85%; in assay [4] it was -51.4%; in assay [5], 1%; in assay [6], -9.4%.
Turning to `CN1CN(c2ccccc2)C2(CCN(CCCSc3ccccc3NC(=O)/C=C/c3ccccc3)CC2)C1=O`, the growth inhibition in assay [1] is 20%; in assay [2], -3.95%; in assay [3], 18.8%; in assay [4], 18.9%; in assay [5], 41.3%; in assay [6] it was 34.2%.
Regarding `N#CC(C#N)c1ccccc1`, the growth inhibition in assay [1] was 29.1%; in assay [2], 2.6%; in assay [3], 3.5%; in assay [4] it was -4.05%; in assay [5], 8.75%; in assay [6], 1.2%.
Regarding `CCOP(O)(=S)OCC`, the growth inhibition is 16.8% and 9.55% and 2.25% in assay [1]; 23.4% and 10.2% and 2.35% in assay [2]; 11.6% and 7.65% and -4.2% in assay [3]; -2.05% and 20.1% and 6.7% in assay [4]; -15.8% and -14.5% and -14% in assay [5]; 17% and 18.8% and 3.2% in assay [6].
For `CC(C)(C)N1OC1C(Cl)(Cl)Cl` (configuration not stated), the growth inhibition was -20.6% in assay [1]; -9.55% in assay [2]; -23% in assay [3]; -18.3% in assay [4]; -4.95% in assay [5]; 10.4% in assay [6].
Take `COC1OC2COC(c3ccccc3)OC2C2N=C(N)N([N+](=O)[O-])C12OS(C)(=O)=O` (configuration not stated): the growth inhibition in assay [1] was -4.8%; in assay [2], -5.4%; in assay [3] it was -12.2%; in assay [4] it was -21.1%; in assay [5], -3.6%; in assay [6], 3.75%.
As to `CC1C(C(=O)c2ccc(-c3ccccc3)cc2)N1C(C)(C)C` (configuration not stated), the growth inhibition in assay [1] was -10.4%; in assay [2], 10.2%; in assay [3] it was 7.75%; in assay [4], 23.4%; in assay [5], 1.15%; in assay [6], -11.8%.
`COc1ccc2c3c1OC1C(Oc4nnnn4-c4ccccc4)C=CC4C(C2)N(C)CCC341` (configuration not stated): the growth inhibition in assay [1] is 39.2%; in assay [2], 5.55%; in assay [3], 13.5%; in assay [4], 21.6%; in assay [5] it was -5.75%; in assay [6], 12.5%.
For the compound `CCCNC(Cc1ccccc1)c1ccccc1` (configuration not stated), the growth inhibition in assay [1] was -7.95%; in assay [2], -9.25%; in assay [3], 3.4%; in assay [4], -10.1%; in assay [5] it was -0.7%; in assay [6] it was -1%.
On to `CC(=O)c1ccc(NC(O)C(Cl)(Cl)Cl)cc1` (configuration not stated), for which the growth inhibition in assay [1] is 5.75%; in assay [2], 18.9%; in assay [3], -0.25%; in assay [4] it was -12.2%; in assay [5], 18.8%; in assay [6] it was 22.4%.
Regarding `CC1(C)OP23(NC(=O)OC2(C(F)(F)F)c2ccccc2O3)OC1(C)C` (configuration not stated), the growth inhibition in assay [1] was -14.6%; in assay [2] it was -13.5%; in assay [3] it was -40.5%; in assay [4], -4.1%; in assay [5], -41.6%; in assay [6] it was -27.4%.
Take `O=C(CCl)Nc1ccccc1Cl`: the growth inhibition was 39% in assay [1]; 9.65% in assay [2]; 25.9% in assay [3]; 18.6% in assay [4]; 55.8% in assay [5]; 45.1% in assay [6].
For the compound `CNC(=O)Oc1cccc(NC(=O)OC(C)(C)C)c1`, the growth inhibition in assay [1] is 3.5%; in assay [2], 14.8%; in assay [3] it was 27.1%; in assay [4], 1.45%; in assay [5], 29.1%; in assay [6] it was 15.1%.
